# Measured values from PubChem BioAssay (NCI).
# Compounds without any hit were thinned out: in the full panel of roughly 79,000, 15% have a hit. A number with no mark means an inactive call. Calls of active or inactive are those of the source. Rule as the data show it: active = growth inhibition above about 70%; inactive = the rest.
# Assay: NCI Yeast Anticancer Drug Screen. Data for the rad50 strain (AID 155);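 also: 0% = growth of vehicle-only cultures of the same strain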
# Conditions: S. cerevisiae rad50 strain growth inhibition; at 50.0 µM; active compounds read high
# In short: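 Relative growth inhibition (compound vs vehicle) was measured in yeast with a defined repair-gene alteration.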
row,SMILES,growth inhibition
1,O=[N+]([O-])c1ccc(N2N=NC(CN3CCOCC3)C2N2CCOCC2)cc1 (centres undefined),77.5% (active)
2,FC(F)(F)c1ccccc1NC(=S)SCc1ccco1,93.7% (active)
3,O=C(c1ccc(Cl)cc1)C1N=NCC1c1ccccc1 (centres undefined),-2.2%
4,COc1cc(C2c3cc4c(cc3[C@@H](OCCN)[C@H]3COC(=O)C23)OCO4)cc(OC)c1O (some centres undefined),52.2%
5,CC(C)(C)c1cc2c(c(C(C)(C)C)c1O)CC(=O)O2,27.7%
6,CCCCCCCCCCCCCCCCCCSSCCCCCCCCCCCCCCCCCC,36.1%
7,c1ccc2c(c1)OCC(CNCCNCC1COc3ccccc3O1)O2 (centres undefined),72% (active)
8,CC(=O)C(C(C)=O)C1C=CC=CC=C1,97% (active)
9,c1ccc2c(c1)ccc1c[n+]3c4ccccc4ccc3n12,73.6% (active)
10,CC(=O)C(=C(I)I)c1ccccc1,51.6%
11,O=C1c2ccccc2CN1Cc1ccc(Cl)c(Cl)c1,84.4% (active)
12,CC1CC(N)=NC1C(=O)NCCC#N (centres undefined),10.9%
13,CC(=O)CC(C)=NCCN=C(C)CC(C)=O.[Pd],76% (active)
14,CCOc1ccccc1NC1=C(Cl)C(=O)c2ccccc2C1=O,23.9%
15,CCN1C2=NCCN2S(=O)(=O)c2ccccc21,-14.4%
16,O=C(Cc1nc2ccccc2s1)C(=O)Nc1ccc(Cl)cc1,8%
17,O=C(CCn1[nH]c(=O)c(Cl)c(Cl)c1=O)NNc1ccc([N+](=O)[O-])cc1[N+](=O)[O-],35.8%
18,COc1cccc(C2c3cc4c(cc3OC(NNc3ccccc3)C2C)OCO4)c1OC (centres undefined),73.2% (active)
19,COc1ccc(-c2cc3ccccc3c(=O)n2Cc2ccccc2)cc1,78.3% (active)
20,CN(C)CCCNCC(=O)Nc1ccc(S(=O)(=O)c2ccc(NC(=O)CNCCCN(C)C)cc2)cc1,95.2% (active)

row,SMILES,growth inhibition
1,O=C1NN=C(c2ccc(Cl)cc2)CC1C1C(=O)N(c2ccccc2)N=C1c1ccccc1 (centres undefined),98.5% (active)
2,Cc1ccc(S(=O)(=O)NCCSSCCNS(=O)(=O)c2ccc(C)cc2)cc1,93.5% (active)
3,O=C(CC(=O)c1ccccc1)CC(=O)c1ccccc1Br,71.1% (active)
4,Nc1ncc2ccccc2c1-c1ccc(NC(=O)CCCl)cc1,70% (active)
5,CC1=NC(=Cc2cccc(Cl)c2)C(=O)N1n1c(-c2ccccc2)nc2ccccc2c1=O,68.5%
6,CCCOC(=O)CCCC(=O)N(CC)CC,10.7%
7,C=C1C(=O)[C@@]23CC[C@H]4[C@@](C)(CCC[C@@]4(C)C(=O)OC)[C@@H]2CC[C@]1(O)C3,92.2% (active)
8,CCCCN(CCCC)CCC(=O)c1ccc2c(ccc3ccccc32)c1,96.3% (active)
9,CC1CCC2(C)C(CC=C(C=O)C2(O)C=O)C12CO2 (centres undefined),93.4% (active)
10,CN(C)CC1CC/C(=C\c2ccc(Cl)c(Cl)c2)C1=O (centres undefined),93.1% (active)
11,CCS(=O)(=O)c1ccc(NC(=O)OC2CCCCCCC2)cc1,95.8% (active)
12,CC(=O)OC1CCCCCCCCCCC12OCCO2 (centres undefined),30%
13,CC(=O)OCc1cc2c(s1)C(=O)c1sccc1C2=O,49.6%
14,O=C1C=CC(=O)c2nc3ccccc3nc21,85.3% (active)
15,Cc1ccccc1C1c2c(C)cccc2C(=O)CC1CC(=O)O (centres undefined),58%
16,CCOC(=O)c1c(N)sc2c1CCCCC2,47%
17,CCCCC(O)CCCC,4.55%
18,Nc1nn2c(C(Br)Br)cc(C(Br)Br)nc2c1[N+](=O)[O-],99.5% (active)
19,COC(=O)c1n[nH]c(C(C)C)c1N=NN(C)C,98.9% (active)
